Measurements from PubChem BioAssay (EPA / NIEHS).
Records with an inconclusive call do not appear. Activity calls are given as the source filed them. How the source made its calls: active means hit-call score of the fitted dose curve at least 0.9, where 1 is the maximum; inconclusive means response in the unintended direction; inactive means score below 0.9.

target: Estrogen receptor beta (Homo sapiens) (UniProt Q92731); assay: OT_ER_ERbERb_0480: Odyssey Thera (OT) 8-hour HEK293T Protein-Complementation Assay for Estrogen Receptor-beta/-beta Homodimer (AID 2283357)
Procedure: OT_ER_ERbERb_0480 is a cell-based assay that uses HEK293T, a human kidney cell line, with measurements taken at 8 hours after chemical dosing in a 384-well plate.OT_ER_ERbERb_0480 is one of one assay component(s) measured or calculated from the OT_ER_ERbERb_0480 assay. It is designed to make measurements of protein fragment complementation, a form of binding reporter, as detected with fluorescence intensity signals by Protein-fragment Complementation technology.Data from the assay component OT_ER_ERbERb_0480 was analyzed into 1 assay endpoint. This assay endpoint, OT_ER_ERbERb_0480, was analyzed in the positive analysis fitting direction relative to DMSO as the negative control and baseline of activity. Using a type of binding reporter, measures of receptor for gain-of-signal activity can be used to understand the binding at the pathway-level as they relate to the gene ESR2. Furthermore, this assay endpoint can be referred to as a primary readout, because the performed assay has only produced 1 assay endpoint. To generalize the intended target to other relatable targets, this assay endpoint is annotated to the nuclear receptor intended target family, where the subfamily is steroidal.
Protein-fragment complementation assay, or PCA, is a method for the identification and quantification of protein-protein interactions. In the PCA, the proteins of interest ("bait" and "prey") are each covalently linked to fragments of a third protein (e.g. DHFR, which acts as a "reporter"). Interaction between the bait and the prey proteins brings the fragments of the reporter protein in close proximity to allow them to form a functional reporter protein whose activity can be measured. The OT ER beta / ER beta assay is a homodimer PCA of the ligand binding domain (LBD; amino acids 310-547) of human ER beta stably expressed in HEK293T cells. […] Cells are fixed in 4 percent formaldehyde and stained with Draq5 (BioStatus) to identify cells prior to signal detection. Fluorescent signal in the basal state of the assay is very low and is primarily punctuate and cytoplasmic. Modulation of this assay is quantified as an increase in mean fluorescence intensity in the nucleus (for agonists) or in the nucleus and cytoplasm (antagonists) relative to vehicle controls, and can be quantified on a high content imaging device or a laser scanning cytometer. The latter instrument is favored for this assay because of the rapid mode of data acquisition, the ability to acquire data from the entire cell population in a well (as opposed to a fraction of the well on the high content devices) and the larger dynamic range typically achieved with this instrument. To assess sensitivity of the ER beta/ER beta LBD assay to ligand, cells were treated with the ER agonist 17- beta-estradiol (E2) in 10-point concentration- response format for 8 hours and monitored response on a laser scanning plate cytometer (Acumen eX3; TTP Lab Tech).

Estrogen receptor beta (Homo sapiens), sequence (Q92731 whole entry, looked up, the tested form may be a part): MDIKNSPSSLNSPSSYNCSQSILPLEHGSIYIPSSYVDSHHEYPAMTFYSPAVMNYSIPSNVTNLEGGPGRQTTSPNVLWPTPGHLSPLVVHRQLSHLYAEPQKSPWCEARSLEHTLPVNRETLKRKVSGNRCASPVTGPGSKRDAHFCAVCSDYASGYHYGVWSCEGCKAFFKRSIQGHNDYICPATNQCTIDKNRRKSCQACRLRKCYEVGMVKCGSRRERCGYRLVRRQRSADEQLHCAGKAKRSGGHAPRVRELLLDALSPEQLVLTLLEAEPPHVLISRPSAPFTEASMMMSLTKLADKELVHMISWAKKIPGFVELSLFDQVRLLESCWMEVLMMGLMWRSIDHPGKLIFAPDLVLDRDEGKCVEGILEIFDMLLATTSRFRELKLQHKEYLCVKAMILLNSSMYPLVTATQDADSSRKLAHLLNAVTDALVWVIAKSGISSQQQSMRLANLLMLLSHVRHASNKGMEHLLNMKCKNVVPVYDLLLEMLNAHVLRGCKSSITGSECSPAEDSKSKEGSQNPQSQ

SMILES	AC50	outcome
C(=C(c1ccccc1)c1ccccc1)c1ccccc1	1.49 µM (active)	–
CCCCCCC(C)OC(=O)CCCCC(=O)OC(C)CCCCCC (stereo not given)	–	inactive
CC(CCl)OP(=O)(OC(C)CCl)OC(C)CCl (stereo not given)	–	inactive
Cc1cc(C)cc(O)c1	–	inactive
CCCCCCOC(=O)c1ccccc1O	–	inactive
Cc1ccc(S(=O)(=O)NCl)cc1	–	inactive
C1COCCN1	–	inactive
CCN(Cc1cccc(S(=O)(=O)O)c1)c1ccc(C(=C2C=CC(=[N+](CC)Cc3cccc(S(=O)(=O)O)c3)C=C2)c2ccc(O)cc2S(=O)(=O)[O-])cc1	–	inactive
COC(=O)C1CCC(C(=O)OC)CC1 (stereo not given)	–	inactive
CC/C=C\CCOC(C)=O	–	inactive
CN(C)Cc1ccccc1O	–	inactive
[Co]	–	inactive
CCCCCCOC(=O)c1ccccc1	–	inactive
CCCCOc1ccc(N)cc1	–	inactive
CC(Cc1ccc(O)c(O)c1)C(C)Cc1ccc(O)c(O)c1 (stereo not given)	11.9 µM (active)	–
